Numbering of substitutions follows the chain as printed.

Sequence of HOXB9 (P17482 171-250 T197M): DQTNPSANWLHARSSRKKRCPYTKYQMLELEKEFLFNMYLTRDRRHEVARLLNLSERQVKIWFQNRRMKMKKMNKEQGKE

The target in one experiment is T1, VENTX (Homo sapiens, UniProt O95231 78-163, R121Q).
T1 sequence: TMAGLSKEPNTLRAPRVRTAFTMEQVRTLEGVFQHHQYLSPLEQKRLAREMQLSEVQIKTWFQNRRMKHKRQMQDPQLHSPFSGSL
The experiment in a line: PBM; 200 nM protein, PBS. As to conditions: dsDNA, one strand shown.
As to CCATTAAC, the binding signal was 12.1 upbm affinity estimate (log intensity, higher = more binding, comparable within an allelic series).
Regarding GGGGTACC, the binding signal was 8.08 upbm affinity estimate (log intensity, higher = more binding, comparable within an allelic series).
The same measure, in the same setting: the figure for GCCATTAA is 11.8 upbm affinity estimate (log intensity, higher = more binding, comparable within an allelic series); for CCCCCTGA it is 7.9 upbm affinity estimate (log intensity, higher = more binding, comparable within an allelic series).
Same read-out and setting: in the case of CCCCATGC it was 8.07 upbm affinity estimate (log intensity, higher = more binding, comparable within an allelic series).
CCCCTCGG: the binding signal is 8.03 upbm affinity estimate (log intensity, higher = more binding, comparable within an allelic series).
The same measure, in the same setting: in the case of CGAGCGAC it was 8.03 upbm affinity estimate (log intensity, higher = more binding, comparable within an allelic series); in that of CCGTCCGC, 7.99 upbm affinity estimate (log intensity, higher = more binding, comparable within an allelic series).
The same measure, in the same setting: in the case of GACCCAGC it was 8.18 upbm affinity estimate (log intensity, higher = more binding, comparable within an allelic series).
Same read-out and setting: in the case of CCGGGAGG it was 8.1 upbm affinity estimate (log intensity, higher = more binding, comparable within an allelic series); in that of GCCGCAGC, 8.08 upbm affinity estimate (log intensity, higher = more binding, comparable within an allelic series).
On to CCAGGGCC, for which the binding signal is 8.11 upbm affinity estimate (log intensity, higher = more binding, comparable within an allelic series).
For CCCTTCCG, the binding signal is 8.08 upbm affinity estimate (log intensity, higher = more binding, comparable within an allelic series).
For the sequence GTATTAAA, the binding signal was 9.94 upbm affinity estimate (log intensity, higher = more binding, comparable within an allelic series).
GCTTGGCC: the binding signal is 7.86 upbm affinity estimate (log intensity, higher = more binding, comparable within an allelic series).
For the sequence ACGCATTA, the binding signal was 10.4 upbm affinity estimate (log intensity, higher = more binding, comparable within an allelic series).
Still for that read-out and setting: in the case of CGATTAAA it was 10.7 upbm affinity estimate (log intensity, higher = more binding, comparable within an allelic series).
The same measure, in the same setting: in the case of CTGGGACC it was 8.08 upbm affinity estimate (log intensity, higher = more binding, comparable within an allelic series).
For the sequence GGCACCAC, the binding signal was 8.11 upbm affinity estimate (log intensity, higher = more binding, comparable within an allelic series).
The same measure, in the same setting: the figure for CCCGGACG is 7.96 upbm affinity estimate (log intensity, higher = more binding, comparable within an allelic series); for CACGGGGG it is 7.84 upbm affinity estimate (log intensity, higher = more binding, comparable within an allelic series); for AGAGGGGC it is 8.19 upbm affinity estimate (log intensity, higher = more binding, comparable within an allelic series).
Consider GGCGGAAC, for which the binding signal was 8.14 upbm affinity estimate (log intensity, higher = more binding, comparable within an allelic series).
On the same count and under the same terms, the figure for CCTCGTTA is 10.3 upbm affinity estimate (log intensity, higher = more binding, comparable within an allelic series); for AAATCTAC it is 9.32 upbm affinity estimate (log intensity, higher = more binding, comparable within an allelic series).
Still for that read-out and setting: the figure for CAAGGCCC is 7.94 upbm affinity estimate (log intensity, higher = more binding, comparable within an allelic series); for CTCCCGAG it is 8.03 upbm affinity estimate (log intensity, higher = more binding, comparable within an allelic series); for CGGAGGGA it is 8.11 upbm affinity estimate (log intensity, higher = more binding, comparable within an allelic series).
In the case of CTAATGGA, the binding signal is 11.7 upbm affinity estimate (log intensity, higher = more binding, comparable within an allelic series).
As to GCGCGCCC, the binding signal was 8.19 upbm affinity estimate (log intensity, higher = more binding, comparable within an allelic series).
Take CGGGCACG: the binding signal is 7.97 upbm affinity estimate (log intensity, higher = more binding, comparable within an allelic series).
Turning to ACTCGTTA, the binding signal was 9.91 upbm affinity estimate (log intensity, higher = more binding, comparable within an allelic series).
Consider ATGATATG, for which the binding signal is 9.57 upbm affinity estimate (log intensity, higher = more binding, comparable within an allelic series).
With CGATTACC, the binding signal is 10.2 upbm affinity estimate (log intensity, higher = more binding, comparable within an allelic series).
AGTTAATG: the binding signal was 11.5 upbm affinity estimate (log intensity, higher = more binding, comparable within an allelic series).
On the same count and under the same terms, in the case of CCCCTCCC it was 8.02 upbm affinity estimate (log intensity, higher = more binding, comparable within an allelic series); in that of GCCAGGGC, 7.76 upbm affinity estimate (log intensity, higher = more binding, comparable within an allelic series); in that of GGGAGGAC, 8.23 upbm affinity estimate (log intensity, higher = more binding, comparable within an allelic series).
Same read-out and setting: the figure for AATGATAC is 9.95 upbm affinity estimate (log intensity, higher = more binding, comparable within an allelic series); for CCCCCTGC it is 8.15 upbm affinity estimate (log intensity, higher = more binding, comparable within an allelic series).

Another experiment has as its target HOXB9 (Homo sapiens, UniProt P17482 171-250, T197M). The experiment in a line: PBM; 200 nM protein, PBS. As to conditions: dsDNA, one strand shown.
Take CCATTAAC: the binding signal was 9.99 upbm affinity estimate (log intensity, higher = more binding, comparable within an allelic series).
Take GCCATTAA: the binding signal is 10.1 upbm affinity estimate (log intensity, higher = more binding, comparable within an allelic series).
Still for that read-out and setting: in the case of CGAGCGAC it was 8.47 upbm affinity estimate (log intensity, higher = more binding, comparable within an allelic series); in that of GACCCAGC, 8.5 upbm affinity estimate (log intensity, higher = more binding, comparable within an allelic series).
For GCCGCAGC, the binding signal was 8.46 upbm affinity estimate (log intensity, higher = more binding, comparable within an allelic series).
For CCCGGACG, the binding signal was 8.39 upbm affinity estimate (log intensity, higher = more binding, comparable within an allelic series).
As to CACGGGGG, the binding signal is 8.4 upbm affinity estimate (log intensity, higher = more binding, comparable within an allelic series).
Still for that read-out and setting: in the case of AGAGGGGC it was 8.56 upbm affinity estimate (log intensity, higher = more binding, comparable within an allelic series); in that of CTCCCGAG, 8.41 upbm affinity estimate (log intensity, higher = more binding, comparable within an allelic series); in that of GCGCGCCC, 8.46 upbm affinity estimate (log intensity, higher = more binding, comparable within an allelic series).

The next experiment addresses T2, SIX6 (Homo sapiens, UniProt O95475 114-200, L167I).
T2 sequence: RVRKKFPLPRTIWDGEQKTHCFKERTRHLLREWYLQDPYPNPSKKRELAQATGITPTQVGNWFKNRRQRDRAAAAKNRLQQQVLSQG
Kind of experiment: PBM; 200 nM protein, PBS. As to conditions: dsDNA, one strand shown.
For GCTTGGCC, the binding signal was 8.94 upbm affinity estimate (log intensity, higher = more binding, comparable within an allelic series).
Same read-out and setting: the figure for GGCGGAAC is 8.85 upbm affinity estimate (log intensity, higher = more binding, comparable within an allelic series).
Still for that read-out and setting: the figure for CAAGGCCC is 8.9 upbm affinity estimate (log intensity, higher = more binding, comparable within an allelic series); for GCGCGCCC it is 8.73 upbm affinity estimate (log intensity, higher = more binding, comparable within an allelic series); for ATGATATG it is 11.3 upbm affinity estimate (log intensity, higher = more binding, comparable within an allelic series).
Consider AATGATAC, for which the binding signal was 11.5 upbm affinity estimate (log intensity, higher = more binding, comparable within an allelic series).

The target of a further experiment is HOXA4 (Homo sapiens, UniProt Q00056 201-287, W262R). Kind of experiment: PBM; 200 nM protein, PBS. The note with it: dsDNA, one strand shown.
Sequence of HOXA4 (Q00056 201-287 W262R): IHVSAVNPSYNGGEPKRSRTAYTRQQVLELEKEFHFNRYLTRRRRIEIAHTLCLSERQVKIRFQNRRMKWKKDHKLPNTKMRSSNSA
In the case of CCATTAAC, the binding signal was 10.6 upbm affinity estimate (log intensity, higher = more binding, comparable within an allelic series).
Regarding CCAGGGCC, the binding signal was 9.65 upbm affinity estimate (log intensity, higher = more binding, comparable within an allelic series).
For CCCTTCCG, the binding signal is 9.79 upbm affinity estimate (log intensity, higher = more binding, comparable within an allelic series).
The same measure, in the same setting: in the case of CGGAGGGA it was 9.84 upbm affinity estimate (log intensity, higher = more binding, comparable within an allelic series); in that of GCCAGGGC, 9.77 upbm affinity estimate (log intensity, higher = more binding, comparable within an allelic series); in that of GGGAGGAC, 9.79 upbm affinity estimate (log intensity, higher = more binding, comparable within an allelic series).
Take CCCCCTGC: the binding signal is 9.55 upbm affinity estimate (log intensity, higher = more binding, comparable within an allelic series).

The target in the next experiment is HOXC9 (Homo sapiens, UniProt P31274 178-260, K195R). Kind of experiment: PBM; 200 nM protein, PBS. As to conditions: dsDNA, one strand shown.
Sequence of HOXC9 (P31274 178-260 K195R): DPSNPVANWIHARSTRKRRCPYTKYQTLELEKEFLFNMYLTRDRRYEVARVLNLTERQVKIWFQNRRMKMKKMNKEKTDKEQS
In the case of CCATTAAC, the binding signal is 12.7 upbm affinity estimate (log intensity, higher = more binding, comparable within an allelic series).
For the sequence GGGGTACC, the binding signal was 9.78 upbm affinity estimate (log intensity, higher = more binding, comparable within an allelic series).
For GCCATTAA, the binding signal is 12.9 upbm affinity estimate (log intensity, higher = more binding, comparable within an allelic series).
On the same count and under the same terms, in the case of CCCCCTGA it was 9.31 upbm affinity estimate (log intensity, higher = more binding, comparable within an allelic series); in that of CCCCATGC, 9.5 upbm affinity estimate (log intensity, higher = more binding, comparable within an allelic series); in that of CCCCTCGG, 9.54 upbm affinity estimate (log intensity, higher = more binding, comparable within an allelic series).
With CGAGCGAC, the binding signal is 9.58 upbm affinity estimate (log intensity, higher = more binding, comparable within an allelic series).
Still for that read-out and setting: in the case of CCGTCCGC it was 9.35 upbm affinity estimate (log intensity, higher = more binding, comparable within an allelic series); in that of CCGGGAGG, 9.54 upbm affinity estimate (log intensity, higher = more binding, comparable within an allelic series); in that of GCTTGGCC, 9.68 upbm affinity estimate (log intensity, higher = more binding, comparable within an allelic series).
Still for that read-out and setting: the figure for ACGCATTA is 11.2 upbm affinity estimate (log intensity, higher = more binding, comparable within an allelic series); for CTGGGACC it is 9.45 upbm affinity estimate (log intensity, higher = more binding, comparable within an allelic series); for GGCACCAC it is 9.65 upbm affinity estimate (log intensity, higher = more binding, comparable within an allelic series).
Same read-out and setting: in the case of CGGAGGGA it was 9.42 upbm affinity estimate (log intensity, higher = more binding, comparable within an allelic series); in that of CGGGCACG, 9.61 upbm affinity estimate (log intensity, higher = more binding, comparable within an allelic series); in that of AGTTAATG, 12.5 upbm affinity estimate (log intensity, higher = more binding, comparable within an allelic series).
As for CCCCTCCC, the binding signal is 9.65 upbm affinity estimate (log intensity, higher = more binding, comparable within an allelic series).

For the next experiment, the target named is T3, VENTX (Homo sapiens, UniProt O95231 78-163).
T3 sequence: T1 sequence with Q44R
Kind of experiment: PBM; 200 nM protein, PBS. The note with it: dsDNA, one strand shown.
CCATTAAC: the binding signal was 12.6 upbm affinity estimate (log intensity, higher = more binding, comparable within an allelic series).
On the same count and under the same terms, in the case of GGGGTACC it was 8.11 upbm affinity estimate (log intensity, higher = more binding, comparable within an allelic series); in that of GCCATTAA, 12.3 upbm affinity estimate (log intensity, higher = more binding, comparable within an allelic series); in that of CCCCCTGA, 7.95 upbm affinity estimate (log intensity, higher = more binding, comparable within an allelic series).
As for CCCCATGC, the binding signal was 8.26 upbm affinity estimate (log intensity, higher = more binding, comparable within an allelic series).
With CCCCTCGG, the binding signal was 7.93 upbm affinity estimate (log intensity, higher = more binding, comparable within an allelic series).
